Only some compounds are listed: those with a hit (about 22% of all), similar ones and a draw of the others.
CYP2C19 inhib – blockers of cytochrome P450 2C19 activity – biochemical, luminescence, ADME assay, primary screen | inhibition, % at 5 µM | P33261 | actives 21% (n = 96,000) | CYP2C19 Supersomes, luciferin-H EGE luminescence, 30 min;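 active = CYP2C19 inhibition above a set limit at 5 µM in the primary screen, cut at about 50% in these data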;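 also: plate controls were negative control wells for no effect and 2.5 mM tranylcypromine positive control for full effect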
Target sequence (P33261 whole entry, looked up): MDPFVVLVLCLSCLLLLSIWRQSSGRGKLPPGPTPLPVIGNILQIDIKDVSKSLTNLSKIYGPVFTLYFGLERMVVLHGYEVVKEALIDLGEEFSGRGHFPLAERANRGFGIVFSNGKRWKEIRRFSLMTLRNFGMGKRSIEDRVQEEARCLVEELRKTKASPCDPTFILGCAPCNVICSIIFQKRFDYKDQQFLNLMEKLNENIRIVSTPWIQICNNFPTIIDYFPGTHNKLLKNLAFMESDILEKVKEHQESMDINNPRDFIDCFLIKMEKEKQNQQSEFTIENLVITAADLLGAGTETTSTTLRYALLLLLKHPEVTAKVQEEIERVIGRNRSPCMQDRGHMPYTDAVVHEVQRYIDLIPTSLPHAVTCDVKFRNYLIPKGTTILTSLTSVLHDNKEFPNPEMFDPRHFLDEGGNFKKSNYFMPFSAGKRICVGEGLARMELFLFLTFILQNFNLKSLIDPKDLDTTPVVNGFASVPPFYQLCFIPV
CYP2C9 inh – blockers of cytochrome P450 2C9 activity – biochemical, luminescence, ADME assay, primary screen. inhibition, % at 5 µM. P11712. CYP2C9 Supersomes, luciferin-H conversion. actives 20% (n = 96,000);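 active = blocking of liver enzyme CYP2C9 beyond about 50% at 5 µM, limit read from the data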
CYP2C19 act – human CYP2C19 activators, primary screen, biochemical, luminescence; recombinant CYP2C19, luciferin-H EGE luminescence; active compounds read high; 0 = fully inhibited enzyme, 1 = untreated enzyme; activation factor at 5 µM; 96,000 tested, under 10 active; Cytochrome P450 2C19 (Homo sapiens), P33261;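 active = activation factor of at least 2 at 5 µM in the primary screen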;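 also: 0 = wells with 2.5 mM tranylcypromine and 1 = vehicle-only wells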
CYP2C9 activ – human CYP2C9 activators, primary screen, biochemical, luminescence | Cytochrome P450 2C9 (Homo sapiens), P11712 | recombinant CYP2C9, luciferin-H conversion; active compounds read high; factor 1 = untreated enzyme, 0 = blocked | activation factor at 5 µM | actives 1.4% (n = 96,000);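 active = activation factor of 2 or more for CYP2C9 at a 5 µM dose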;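 also: 0 = sulfaphenazole-blocked wells and 1 = vehicle-only wells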
Measles CPE – compounds protecting cells from measles virus cytopathic effect, primary screen, measles RdRp inhibitor project, single point, MLSMR library, absorbance | actives 1.5% (n = 140,000) | protection (pct of control), % at 4 µM | Measles virus-infected cells, CPE protection; in the data active = protection mostly above about 24%, no sharp cut-off; inactive = mostly below about 26%
* = called active by the depositor; · = no result given.

SMILES	CYP2C19 inhib	CYP2C9 inh	CYP2C19 act	CYP2C9 activ	Measles CPE
CCOc1ccc(C(C)=O)cc1N1C(=O)C2C3C=CC(O3)C2C1=O (stereo not drawn)	4	-2	1	1	6
Cc1nc(C#N)c(NCc2ccc3c(c2)OCO3)o1	92*	39	0.1	0.6	8
CC(C)(C)NC(=O)c1ccc2c(c1)N(CC(=O)N1CCN(c3ccc(F)cc3)CC1)C(=O)C(C)(C)O2	79*	60*	0.2	0.4	5
CC(C)(C)OC(=O)N1CC(O)CC1C(=O)OCC(=O)c1ccccc1 (stereo not drawn)	·	·	·	·	5
CC(=O)c1c(C)[nH]c(C(=O)N2CCN(c3ccc(F)cc3)CC2)c1C	71*	0	0.3	1	9
COc1ccc(C(=O)N/C(=C\c2ccc3c(c2)OCO3)C(=O)NCCc2nc3ccccc3[nH]2)cc1	·	·	·	·	8
Cc1ccc(-c2nnc(N(C)C(=O)c3cccnc3)s2)cn1	6	3	0.9	1	6
CCOC(=O)C1CCCCN1Cc1ccc(F)cc1 (stereo not drawn)	66*	-9	0.3	1.1	10
CCOC(=O)/C=c1\s/c(=C\c2c(OC)ccc3ccccc23)c(=O)n1CC(=O)NCC1CCCO1 (stereo not drawn)	57*	41	0.4	0.6	3
C=CCNC1=C(Cl)C(=O)N(c2ccccc2Cl)C1=O	68*	26	0.3	0.7	4
O=C(CSc1nnc(-c2ccc(Br)cc2)o1)Nc1cccc2ccccc12	70*	74*	0.3	0.3	20
CCn1nnc(-c2ccccc2NS(=O)(=O)c2ccc(S(=O)(=O)N(C)C3CCCCC3)cc2)n1	17	84*	0.8	0.2	11
C#CCOCCOCCOCCNc1nc(N2CCN(C(=O)Cn3cc(CCCN=C(N)N)nn3)CC2)nc(N2CCN(C(=O)[C@H](C)n3cc(CCCN=C(N)N)nn3)CC2)n1	·	·	·	·	5
O=C(NCCCN1CCN(c2cccc(Cl)c2)CC1)C1CCC(=O)N1Cc1ccccc1Cl (stereo not drawn)	13	11	0.9	0.9	25
Cc1cc(C)cc(N2C(=O)C3CC=CCC3C2=O)c1 (stereo not drawn)	4	-21	1	1.2	44*
Cc1nc([N+](=O)[O-])c(Br)n1CC(=O)c1ccccc1	51*	17	0.5	0.8	4
CCCNC(=O)CN(c1ccc(F)cc1)S(=O)(=O)c1ccc2c(c1)OCCO2	81*	85*	0.2	0.2	6
CC(=O)Nc1ccc(SCC(=O)OCC(=O)NC(=O)NCc2ccco2)cc1	20	66*	0.8	0.3	4
O=C(Nc1cn(-c2ccccc2)nc1-c1ccc(F)cc1)c1ccccc1	·	·	·	·	8
Fc1ccc(C2C3=C(Nc4ncnn42)c2ccccc2OC3c2ccncc2)cc1 (stereo not drawn)	93*	77*	0.1	0.2	10
CCC(=O)NC(NC(=S)Nc1cccc2cccnc12)C(Cl)(Cl)Cl (stereo not drawn)	·	·	·	·	12
COc1ccccc1NC(=S)N1CCN(Cc2ccc3c(c2)OCO3)CC1	·	·	·	·	2
CCc1cccc(CC)c1NC(=O)Cn1c(-c2ccccc2Cl)nc2ccccc21	·	·	·	·	1
Cc1ccc(S(=O)(=O)/N=C(\N)Nc2nc(C)c3ccccc3n2)cc1	·	·	·	·	11
COc1ccc(OCCSc2nnc3sc4ccccc4n23)cc1	47	0	0.5	1	47*
SMILES	CYP2C19 inhib	CYP2C9 inh	CYP2C19 act	CYP2C9 activ	Measles CPE
O=[N+]([O-])c1ccc(F)c(N=Cc2ccc(Br)s2)c1	·	·	·	·	4
CCOC(=O)c1c(C)[nH]c(C(=O)CSc2nc(C)cc(C)n2)c1C	·	·	·	·	4
Cc1ccc(-c2nnc(SCC(=O)Nc3ccc4c(c3)oc3ccccc34)n2C)c(Cl)c1	24	59*	0.8	0.4	7
O=C(Nc1ccc(F)cc1)C(Sc1nnc2ccccn12)c1ccccc1 (stereo not drawn)	·	·	·	·	4
CCOc1ccc2noc3c2c1C(=O)c1ccccc1-3	-8	3	1.1	1	24
COc1ccc(NC(=O)CCN2CCCC(C)C2)cc1 (stereo not drawn)	·	·	·	·	41*
O=C(NC(=S)Nc1ccc(S(=O)(=O)N2CCCC2)cc1)c1cccs1	·	·	·	·	21
COC(=O)C(NC(=O)c1ccc(Cl)cc1)(Nc1nc(C)cs1)C(F)(F)F (stereo not drawn)	74*	17	0.3	0.8	3
N#C/C(=C(/O)CSc1nnc(Cc2cccs2)n1C1CCCCC1)c1nc2ccccc2[nH]1	61*	37	0.4	0.6	24
O=C(Cc1ccc(-c2ccccc2)cc1)NCc1ccccc1	·	·	·	·	2
CCOC(=O)c1ccccc1-c1csc(NS(=O)(=O)c2ccc(Cl)cc2)n1	33	99*	0.7	0	9
COc1ccc(NC(=O)CSc2nc(C)c3c(c2C#N)CCCC3)cc1	20	21	0.8	0.8	0
CCOC(=O)c1oc2ccccc2c1CN1CCN(c2ccccc2)CC1	52*	48	0.5	0.5	26
COc1ccc(CNc2nc(NCc3ccc(OC)c(OC)c3)n(C(=O)c3cccs3)n2)cc1OC	27	71*	0.7	0.3	10
CC(C)NS(=O)(=O)c1ccc(OCC(=O)NCc2ccccc2)cc1	43	61*	0.6	0.4	2
COC(=O)c1ccccc1NC(NC(=O)c1ccco1)C(=O)c1ccccc1 (stereo not drawn)	-10	7	1.1	0.9	15
COc1cccc(C2CC(C(F)(F)F)n3ncc(C(=O)NCC4CCCO4)c3N2)c1 (stereo not drawn)	33	60*	0.7	0.4	9
O=C(CCCOc1ccccc1)N1CCN(c2ccccn2)CC1	80*	69*	0.2	0.3	13
CCCn1c(=O)c2c(C(F)(F)F)cc(-c3ccco3)nc2n(CCC)c1=O	-8	-17	1.1	1.2	6
COc1ccc(CNC(=O)COc2ccc(S(=O)(=O)NC(C)C)cc2)cc1	68*	86*	0.3	0.1	4
COc1ccc(C2NC(=S)NC(C)=C2C(=O)c2ccccc2)cc1OC (stereo not drawn)	·	·	·	·	14
CCOC(=O)c1cc(C)n(-c2ccc(OC)c(OC)c2)c1C	88*	63*	0.1	0.4	5
COc1ccccc1CNc1ccc(N2CCCCC2)cc1	77*	24	0.2	0.8	7
O=C(Nc1ccc(S(=O)(=O)Nc2nccs2)cc1)c1cc(-c2ccccc2Cl)nc2ccccc12	18	52*	0.8	0.5	5
